According to PubChem BioAssay (EPA / NIEHS):
Where a structure was tested more than once in an assay, its records may differ in their call. Calls of active or inactive are those of the source. The calls were made as follows: active = hit-call score of the fitted dose curve at least 0.9, where 1 is the maximum; inactive = score below 0.9.

Test: ATG_E_Box_CIS: Attagene CIS-FACTORIAL HepG2 Assay for human Enhancer Box (E-box) (AID 2282936)
Conditions: HepG2 E-box cis-reporter transcription, actives raise or lower the signal
Protocol: ATG_CIS is a cell-based, multiplexed-readout assay that uses HepG2, a human liver cell line, with measurements taken at 24 hours after chemical dosing in a 24-well plate.ATG_E_Box_CIS is one of 52 assay component(s) measured or calculated from the ATG_CIS assay. It is designed to make measurements of mRNA induction, a form of inducible reporter, as detected with fluorescence intensity signals by Reverse transcription polymerase chain reaction (RT-PCR) and Capillary electrophoresis technology.Data from the assay component ATG_E_Box_CIS was analyzed into 1 assay endpoint. This assay endpoint, ATG_E_Box_CIS, was analyzed with bidirectional fitting relative to DMSO as the negative control and baseline of activity. Using a type of inducible reporter, measures of mRNA for gain or loss-of-signal activity can be used to understand the reporter gene at the transcription factor-level as they relate to the gene USF1. Furthermore, this assay endpoint can be referred to as a primary readout, because this assay has produced multiple assay endpoints where this one serves a reporter gene function. To generalize the intended target to other relatable targets, this assay endpoint is annotated to the dna binding intended target family, where the subfamily is basic helix-loop-helix protein.
Human liver HepG2 cells are transiently transfected with multiple reporter transcription units (MRTUs) in 6-well plates using FuGene 6 reagent (Roche; 3 ml FuGene/1 mg DNA). The MRTU constructs are regulated by a cis-regulating element (promoter). […] A major difference between the CIS and TRANS system is that in CIS activities of endogenous TFs are measured, whereas the TRANS assay evaluates changes in activities of exogenous, chimeric NR-Gal4 proteins. […] At the end of 24 hour incubation, total RNA was isolated using TriZol reagent (Invitrogen). The isolated RNA is then reverse-transcribed using oligo(dT) primer and Mo-MLV reverse transcriptase (Invitrogen) with DNAse I (Ambion) treatment for 30 min. The one-tenth of the produced cDNA was amplified by PCR using Taq DNA polymerase (Invitrogen) and two reporter sequence-specific primers. The PCR products were fluorescently labeled by primer extension with 6-arboxyfluorescein (6-FAM) 5'-labeled reporter sequence-specific primer (2 min at 95 C, 20 s at 68 C and 10 min at 72 C) and these products were digested with 5U of HpaI (New England Biolabs) for 2h at 37 C. The fragments were purified using Qiaquick PCR columns (Qiagen), analyzed on an ABI 3130xL genetic analyzer (Applied Biosystems) with peak positions identified by using a set of X-rhodamine (ROX)-labeled MapMarker1000 molecular weight standards (BioVentures). The raw capillary electrophoresis data was processed using Attagraph software (Attagene).

| Structure (SMILES) | outcome | AC50 |
| --- | --- | --- |
| Cc1nn(-c2cc(NS(C)(=O)=O)c(Cl)cc2Cl)c(=O)n1C(F)F | inactive |  |
| CCNc1nc(Cl)nc(NC(C)(C)C#N)n1 | inactive |  |
| CN(C)NC(=O)CCC(=O)O | inactive |  |
| COP(=O)(OC)OC(Br)C(Cl)(Cl)Br (stereo not given) | inactive |  |
| CCOC(=O)CC(SP(=O)(OC)OC)C(=O)OCC (stereo not given) | inactive |  |
| CCCSP(=O)(OCC)SCCC | inactive |  |
| O=C(O)c1cc(Oc2ccc(C(F)(F)F)cc2Cl)ccc1[N+](=O)[O-] | inactive |  |
| CCOP(=S)(OCC)Oc1cc(C)nc(C(C)C)n1 | inactive |  |
| O=[N+]([O-])c1cc(C(F)(F)F)c(Cl)c([N+](=O)[O-])c1Nc1ncc(C(F)(F)F)cc1Cl | inactive | 15.2 µM (active) |
| CN(C)[C@@H]1C(=O)C(C(N)=O)=C(O)[C@@]2(O)C(=O)C3=C(O)c4c(O)cccc4[C@@](C)(O)[C@H]3[C@H](O)[C@@H]12 | inactive |  |
| CC(C)N(C(=O)SCC(Cl)=C(Cl)Cl)C(C)C | inactive |  |
| CNC(=O)ON=C(C)SC | inactive |  |
| O=c1ccc(=O)[nH][nH]1 | inactive |  |
| CCOP(=S)(Oc1cnc(C(C)(C)C)nc1)OC(C)C (stereo not given) |  | 27 µM (active) |
| COc1cccc(C(=O)NN(C(=O)c2cc(C)cc(C)c2)C(C)(C)C)c1C | inactive |  |
| CC[C@H](C)[C@H]1O[C@]2(C=C[C@@H]1C)C[C@@H]1C[C@@H](C/C=C(\C)[C@@H](O[C@H]3C[C@H](OC)[C@@H](O[C@H]4C[C@H](OC)[C@@H](NC)[C@H](C)O4)[C@H](C)O3)[C@@H](C)/C=C/C=C3\CO[C@@H]4[C@H](O)C(C)=C[C@@H](C(=O)O1)[C@]34O)O2 | inactive |  |
| CNc1cnn(-c2cccc(C(F)(F)F)c2)c(=O)c1Cl | inactive |  |
| CCOC(=O)COc1cc(-c2nn(C)c(OC(F)F)c2Cl)c(F)cc1Cl | inactive |  |
| CNC(=O)Oc1cccc2c1OC(C)(C)O2 | inactive |  |
| CCOP(=O)(SC(C)CC)N1CCSC1=O (stereo not given) | inactive |  |

| Structure (SMILES) | outcome | AC50 |
| --- | --- | --- |
| CCOP(=O)(NC(C)C)Oc1ccc(SC)c(C)c1 (stereo not given) | inactive |  |
| CCC(CC)Nc1c([N+](=O)[O-])cc(C)c(C)c1[N+](=O)[O-] | inactive |  |
| CCCSP(=O)(OCC)Oc1ccc(Br)cc1Cl (stereo not given) | inactive |  |
| COc1ccc(C(=CC(=O)N2CCOCC2)c2ccc(Cl)cc2)cc1OC | inactive |  |
| CON=C(C(=O)OC)c1ccccc1CON=C(C)c1cccc(C(F)(F)F)c1 |  | 12.5 µM (active) |
| CNC(=O)ON=C(SC)C(=O)N(C)C | inactive |  |
| CN1COCN(Cc2cnc(Cl)s2)C1=N[N+](=O)[O-] | inactive |  |
| C#CCC1=C(C)C(OC(=O)C2C(C=C(C)C)C2(C)C)CC1=O (stereo not given) |  | 78.6 µM (active) |
| Nc1nc(N)nc(NC2CC2)n1 | inactive |  |
| CCc1cccc(CC)c1N(COC)C(=O)CCl | inactive |  |
| CCCCOC(=O)c1ccccc1C(=O)O | inactive |  |
| COP(=O)(OC)C(O)C(Cl)(Cl)Cl (stereo not given) | inactive |  |
| CC(C1CC1)C(O)(Cn1cncn1)c1ccc(Cl)cc1 (stereo not given) | inactive |  |
| CC(Oc1cccc(Cl)c1)C(=O)O (stereo not given) | inactive |  |
| Nc1c(Cl)cc([N+](=O)[O-])cc1Cl | inactive |  |
| CCC(=O)Nc1ccc(Cl)c(Cl)c1 | inactive |  |
| CCCCSP(=O)(SCCCC)SCCCC |  | 56.5 µM (active) |
| CC(=NC#N)N(C)Cc1ccc(Cl)nc1 | inactive |  |
| C#CC(C)(C)NC(=O)c1cc(Cl)cc(Cl)c1 | inactive |  |
